Compound activity deposited in PubChem by National Center for Advancing Translational Sciences (NCATS).
Most compounds without a hit are left out; they make up all but 6% or so of the library.
Tau FP inhib = qHTS for Inhibitors of Tau Fibril Formation, Fluorescence Polarization; Microtubule-associated protein tau (Homo sapiens), P10636; K18 P301L tau heparin fibrillization, Alexa594 FP, 6 h; Potency, µM (doses to about 57.7 µM), for the others: at the top dose activity, negative = inhibition, most hits filed as inhibitors; 280,000 compounds, 0.39% hits; also: nearly all actives have a fitted effect of over 55% in size
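Read-out: fluorescence polarization of Alexa 594-labeled tau (0.24 uM), 555 nm excitation, 632 nm emission. Mixtures held 15 uM unlabeled K18 P301L, compound and 20 uM heparin, pH 7 acetate buffer, incubated 6 hr at 37 C.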
PLK1 PBD block = qHTS for Inhibitors of PLK1-PDB (polo-like kinase 1 - polo-box domain): Primary Screen | Serine/threonine-protein kinase PLK1 (Homo sapiens), P53350 | Plk1 PBD binding of FITC phosphopeptide, fluorescence polarization | Potency, µM, for the others: max response, negative = inhibition, actives largely listed as inhibitors | 360,000 compounds, 2.8% hits | AID 720504, 2013; also: series mostly up to about 57 µM; nearly all actives have a fitted effect of over 65% in size
VDR inhibitor = Inhibitors of the vitamin D receptor (VDR): qHTS; AID 504847, 2011; Vitamin D3 receptor (Homo sapiens), P11473; 400,000 compounds, 0.93% hits; VDR-SRC2-3 peptide fluorescence polarization, 2 h; Potency, µM, for inactives: max response, negative = inhibition, most hits filed as inhibitors
Target sequence (P11473 whole entry, looked up): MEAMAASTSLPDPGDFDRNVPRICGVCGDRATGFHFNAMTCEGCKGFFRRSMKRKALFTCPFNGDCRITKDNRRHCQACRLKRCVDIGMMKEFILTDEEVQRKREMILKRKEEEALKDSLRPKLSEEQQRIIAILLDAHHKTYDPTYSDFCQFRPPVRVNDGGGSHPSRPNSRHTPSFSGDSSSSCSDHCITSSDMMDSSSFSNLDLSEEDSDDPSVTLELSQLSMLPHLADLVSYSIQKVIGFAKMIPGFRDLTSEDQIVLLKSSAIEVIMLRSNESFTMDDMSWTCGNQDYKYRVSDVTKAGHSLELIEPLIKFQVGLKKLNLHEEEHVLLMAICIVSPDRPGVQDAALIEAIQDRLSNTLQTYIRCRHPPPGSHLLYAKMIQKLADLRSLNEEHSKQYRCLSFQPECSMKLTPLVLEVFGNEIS
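Two reagent solutions held at 4 deg C in the dark were dispensed, compounds pinned at 23 nl, and the mixture incubated 2 h at room temperature. Read-out: fluorescence polarization of VDR–SRC2-3 peptide binding.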
Tau ThT inhib = qHTS for Inhibitors of Tau Fibril Formation, Thioflavin T Binding. Microtubule-associated protein tau (Homo sapiens), P10636. recombinant tau K18 P301L, heparin-induced fibrillization, ThT fluorescence. Potency, µM (doses to about 57.4 µM), for the others: at the top dose activity, negative = inhibition, most hits filed as inhibitors. 270,000 compounds, 2.1% hits; also: nearly all actives have a fitted effect of over 55% in size
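Heparin-induced fibrillization of the P301L-mutant K18 repeat-domain fragment of human tau was followed by ThT binding in quantitative high-throughput format.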
Tau fluor cs = Counterscreen qHTS for Inhibitors of Tau Fibril Formation, Fluorescence Polarization; tau K18 P301L (four-repeat tau fragment) Alexa594 fluorescence, heparin fibrillization; Potency, µM (series often up to 57.7 µM), for inactives: at the top dose activity change, negative = decrease; 280,000 compounds, 0.93% hits; AID 1463, 2008; also: nearly all actives have a fitted effect of over 55% in size
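Human K18 P301L tau (15 uM unlabeled plus 0.24 uM Alexa 594-labeled, final) in 100 mM sodium acetate pH 7 was mixed with compound and 20 uM heparin and incubated 6 hr at 37 C.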
Sfp PPTase inh = qHTS Assay for Inhibitors of Bacillus subtilis Sfp phosphopantetheinyl transferase (PPTase); 310,000 compounds, 3.5% hits; AID 1490, 2009; Biochemical Sfp PPTase activity, qHTS; Potency, µM, for inactives: largest response in the series, negative = inhibition, hits mostly inhibitors;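 also: the enzyme is Sfp with the accession as filed and its product quenches rhodamine fluorescence; 0% = enzyme reaction without inhibitor and -100% = no enzyme wells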
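Fluorescence-quenching assay: 15 nM Sfp-PPTase preincubated 15 min at room temperature with compound, then 5 uM rhodamine-CoA and 12.5 uM BHQ-2-labelled YbbR peptide added. Fluorescence (ex 525/em 598 nm) read at start and after 30 min; difference gives rate.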
Numbers without * were called inactive; ? = inconclusive; . = no result shown; [ ] = another dose, or the depositor's remark. Calls follow the shape of the dose curve; as a rule, active = well fitted curve in the direction sought with a large enough effect; inconclusive = small, poorly fitted or top-dose-only effect, or another doubt; inactive = no such curve, though single readings can be large; an effect the other way counts as inactive or inconclusive. Unless noted, % is scaled to controls: 0 for no effect and ±100 for the full control effect; potency is read from the fitted curve at half-maximal effect.

SMILES	Tau FP inhib	PLK1 PBD block	VDR inhibitor	Tau ThT inhib	Tau fluor cs	Sfp PPTase inh
COc1c(O)cc2oc3cc(O)c(CC=C(C)C)c(O)c3c(=O)c2c1CC=C(C)C	2.8µM*	.	.	?	2.8µM*[quencher]	3%
Cc1ccc(Cn2c(CCNC(=O)C(C)C)nc3ccccc32)cc1	-1%	.	7%	1%	-8%	.
COc1cccc2cc(C(=O)CS(=O)(=O)c3ccc(C(C)(C)C)cc3)c(=O)oc12	.	7.5µM*	-8%	.	.	0%
Cc1cccc(CNC(=O)Cc2ccc(NC(=O)N3CCCCc4ccccc43)cc2)c1	1%	.	10%	-11%	-4%	.
C/C(=N\NC(=O)c1cccnc1)c1ccc(OC2OCCOC2Oc2ccc(/C(C)=N/NC(=O)c3cccnc3)cc2)cc1 (stereo not given)	4%	30µM*	40µM*	?	2%	-8%
O=S(=O)(c1ccc(Br)cc1Cl)N1CCN(CCO)CC1	0%	-5%	-16%	1%	2%	18%
NC(=O)CC(NC(=O)c1ccc(Br)cc1)c1ccc(NCc2ccc(F)c(F)c2)c([N+](=O)[O-])c1 (stereo not given)	-14%	-4%	11%	?	-14%	50µM*
Cc1nc2scc(C)n2c(=O)c1S(=O)(=O)NCc1ccccc1Cl	1%	-13%	1%	-1%	2%	5%
O=C(COc1ccc([N+](=O)[O-])cc1)NNC(=S)NC(=O)c1ccc(Br)cc1	-8%	13µM*	?	?	-7%	45µM*
CSCC[C@H](NC(=O)[C@H](CC(C)C)NC(=O)[C@@H]1CCCN1C(=O)[C@H](Cc1ccccc1)NC(=O)[C@H](Cc1ccccc1)NC(=O)[C@H](CCC(N)=O)NC(=O)[C@H](CCC(N)=O)NC(=O)[C@@H]1CCCN1C(=O)[C@H](CCCCN)NC(=O)[C@@H]1CCCN1C(=O)[C@@H](N)CCCN=C(N)N)C(N)=O	.	.	2%	.	.	1%
[N-]=C=C1C(=S)NC(=O)[C@H]([n+]2ccccc2)[C@H]1c1ccc(Cl)cc1	-12%	27µM*	45µM*	?	-14%	-10%
Cc1ccc(-c2cc(-c3ccc(F)cc3)nc(N)c2C#N)o1	-10%	-10%	1%	?	-20%	8.9µM*
O=[N+]([O-])c1ccc2nc(SCc3ccccc3Cl)sc2c1	-3%	-5%	9%	?	-28%	7%
CCOC(=O)c1nc(Nc2ccc(C(=O)O)cc2)c2ccccc2n1	-6%	-6%	8%	-10%	-8%	8%
COc1cc2cc(C(=O)Nc3ccccc3)c(N)nc2cc1OC	-3%	24µM*	-19%	?	-18%	?
COCCCNC(=O)Cn1c(=O)n(-c2ccc(C)cc2)c(=O)c2c1c1cc(C)ccc1n2C	3%	.	-3%	0%	-7%	.
CCCCN(CCCC)S(=O)(=O)c1ccc(NS(=O)(=O)c2ccc(NC(C)=O)cc2)cc1	22µM*	-11%	3%	?	?	33%
COc1ccc(-c2nc3oc4cc(OC)ccc4c(=O)c3c(=O)n2Cc2ccco2)cc1	-4%	-17%	-10%	?	-3%	25µM*
CCN1C(=O)[C@H]2[C@@H](c3ccc(C(F)(F)F)cc3)N[C@]3(CCCN(Cc4ccc(C)cc4)C3=O)[C@H]2C1=O	.	7%	.	.	.	.
Cc1cccc(OC(=O)c2cccnc2)c1	.	-6%	4%	.	.	4%
O=S(=O)(NCc1ccccc1)c1ccc2[nH]c3c(c2c1)CCCCC3	-11%	.	9%	11%	?	.
COc1ccc(C(=O)/C(=C/O)N=Nc2ccc(F)cc2)cc1	-9%	-4%	1%	28µM*	-29%	-4%
CCc1nc2ccc(C(=O)Nc3cccc(OCC(=O)N(C)C)c3)cn2c1N(C)Cc1cc2ccccc2s1	.	0%	.	.	.	.
CCn1c(C)c(CS(=O)(=O)c2ccccc2)[nH]c1=O	?	3.4µM*	?	?	-18%	25µM*
C/C(=N\Nc1ccccn1)c1ccc(N2CCOCC2)cc1	1%	1%	-6%	?	-19%	5%
CCOc1ccc(/C=C(\C#N)C(=O)Nc2sc3c(c2C(=O)OC)C(C(=O)OC)CC3)cc1OC (stereo not given)	?	.	20µM*	3.2µM*	-23%	.
